In PubChem BioAssay AID504847 (National Center for Advancing Translational Sciences (NCATS), 2011) one finds Potency and max response, negative = inhibition data, which are given here for 44 compounds.

SMILES strings stand for the structures. Values joined by “and” are separate entries in the source; they are usually repeats but may differ in a detail not shown here. Equal entries are not always repeated. Screen size: about 400,000 compounds; about 3,700 (0.93%) were called active. Not shown: some 3% with an inconclusive outcome. The call rests on the fitted dose curve; in most records, active means well fitted inhibition curve with a large enough effect; inconclusive means small, poorly fitted or top-dose-only effect, or another doubt; inactive means no such curve, though single readings can be large or run the other way. Many of the other results were omitted from the sample, so actives are more common in it than they were. Some structures have more than one record in an assay (separate samples or runs), and their calls can disagree.
On the % scale 0 is the no-effect control and ±100 the full control effect; potency means the concentration at half of the fitted maximal effect.

The target of this experiment is Vitamin D3 receptor (Homo sapiens) (UniProt P11473). The experiment is described as follows: Inhibitors of the vitamin D receptor (VDR): qHTS. The conditions noted are these: VDR-SRC2-3 peptide fluorescence polarization, 2 h; max response, negative = inhibition: hits give low values. The text has this: The vitamin D receptor (VDR) is a ligand-activated transcription factor and is partially responsible for the regulation of the endocrine system. This includes the transcriptional regulation of genes involved in the production of the parathyroid hormone (PTH) and the regulation of the blood calcium level. High levels of PHT can cause hypercalcemia in the case of primary and tertiary hyperparathyroidism. The VDR-mediated gene regulation, activated by its ligand 1,25-dihydroxyvitamin D3 (1,25-(OH)2D3), is governed by the recruitment of coactivators. Our hypothesis is that small molecules, with the ability to inhibit the interaction between VDR and certain coactivators, are able to selectively modulate VDR-mediated transcription. Our long term objective is the application these VDR-coactivator inhibitors to study the role of VDR-coactivator binding for specific VDR regulated genes. Ultimately, these molecules can be developed into new treatments for hypercalcemic hyperparathyroidism. No small molecule or non-peptide inhibitors are known for the VDR-coactivator interaction.
Chain of Vitamin D3 receptor (Homo sapiens) (P11473 whole entry, looked up): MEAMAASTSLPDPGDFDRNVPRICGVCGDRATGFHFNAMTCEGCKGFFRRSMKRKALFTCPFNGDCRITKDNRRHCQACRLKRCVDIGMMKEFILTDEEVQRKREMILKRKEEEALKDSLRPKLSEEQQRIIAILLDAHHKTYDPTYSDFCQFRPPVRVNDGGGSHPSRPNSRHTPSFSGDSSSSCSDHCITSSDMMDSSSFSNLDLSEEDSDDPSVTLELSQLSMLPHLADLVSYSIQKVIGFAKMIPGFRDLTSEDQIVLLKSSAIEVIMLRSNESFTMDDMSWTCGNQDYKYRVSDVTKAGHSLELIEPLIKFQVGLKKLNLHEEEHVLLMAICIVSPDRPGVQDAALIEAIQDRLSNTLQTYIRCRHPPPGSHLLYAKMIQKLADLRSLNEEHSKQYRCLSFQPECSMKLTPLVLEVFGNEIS
In a collaboration between the University of Wisconsin, Milwaukee and the NIH Chemical Genomics Center (NCGC) a HTS-compatible enzymatic assay was developed. The assay uses fluorescence polarization as its read-out to measure the inhibition between VDR and coregulator peptide SRC2-3 exerted by small molecules. This assay was used to screen the NIH Molecular Libraries Small Molecule Repository (MLSMR).
NIH Chemical Genomics Center [NCGC]
NIH Molecular Libraries Probe Centers Network [MLPCN]
Assay Submitter (PI): Alexander Arnold, University of Wilwaukee
Both solutions are kept at 4 deg C and protected from light and dispensed using a Kalypsys dispenser. Then 23nl of compounds and controls are added with Kalypsys pintool. […] Plate is centrifuged at 1000 RPM for 15 seconds to remove any residual bubbles. The plate is then incubate at ambient room temperature for 2 hours.
As to `CC(=O)c1c(O)c(C)c(O)c(Cc2c(O)c3c(c(C(=O)/C=C\c4ccccc4)c2O)OC(C)(C)C=C3)c1O`, the Potency is 35.5 µM (active).
For `c1ccc(CCCCN2CCC(c3ccccc3)CC2)cc1`, the max response, negative = inhibition was 6.23% (inactive) and 8.72% (inactive).
As to `C[C@@]12CC[C@H]3[C@@H](CC[C@]4(O)C[C@H](O)CC[C@@]34C=O)[C@]1(O)CC[C@@H]2C1=CC(=O)OC1`, the max response, negative = inhibition is 6.85% (inactive).
Turning to `O=C1NC(=O)N(c2ccccc2)C(=O)/C1=C/c1ccc([N+](=O)[O-])s1`, the Potency is 50.1 µM (active).
Regarding `COC(=O)c1ccc2[se]c(CC3CCCCC3)c(I)c2c1`, the max response, negative = inhibition was 3.86% (inactive).
As for `CCN1C[C@]2(COC)C(O)C[C@H](OC)[C@@]34C5C[C@]6(O)C(OC)C(O)[C@](OC(C)=O)(C5C6OC(=O)c5ccccc5)C(C(OC)C23)C14` (stereo not given in full), the max response, negative = inhibition was 4.87% (inactive).
The same measure, in the same setting: under `O=C(Nc1cccc(F)c1)N1CC[C@@]2(CCCN(C(=O)Oc3ccccc3)C2)C1` stands 2.93% (inactive); under `COc1ccc2c3c1O[C@H]1C[C@@H](O)C=C[C@@]31CCN(C)C2`, 4.74% (inactive) and -11.8% (inactive); under `Cc1ncsc1CCCl`, -5.72% (inactive) and -13.2% (inactive) and 18.1% (inactive).
In the case of `CCC(C)C(=O)O[C@@H]1C[C@@]2(C)C(c3ccoc3)OC(=O)CC23OC2(C)O[C@@]14[C@@]1(C)C(CC(=O)OC)C5(C)CC1(O)C(O)(C5OC(=O)C1(C)OC1C)C(OC(C)=O)[C@@]34O2` (stereo not given in full), the max response, negative = inhibition was -0.0436% (inactive).
Consider `CCCCCCCCCCCCN=C(N)N`, for which the max response, negative = inhibition was 6.41% (inactive).
Regarding `CCNC[C@H](O)c1cccc(O)c1`, the max response, negative = inhibition was -1.81% (inactive).
Same read-out and setting: under `NS(=O)(=O)c1ccc(CCNC(=O)c2ccc(Cl)c(S(=O)(=O)N3CCCCCC3)c2)cc1` stands 6.51% (inactive); under `CN(C)C[C@H]1CCCC[C@]1(O)c1cccc(O)c1`, 1.62% (inactive); under `N[C@H](Cc1o[nH]c(=O)c1Cl)C(=O)O`, 3.74% (inactive).
As to `NC[C@H](O)c1ccc(O)cc1`, the max response, negative = inhibition was 6.55% (inactive).
In the case of `COC1=C[C@]23CCCN2CCc2cc4c(cc2[C@@H]3[C@@H]1O)OCO4`, the max response, negative = inhibition is -4.23% (inactive).
Consider `O=C(O)c1cc[c]([Sb](=[O])([OH])[OH])cc1[N+](=O)[O-]`, for which the max response, negative = inhibition was -21.9% (inactive).
Regarding `CCCCC/C=C\C/C=C\C/C=C\CCCCCCC(=O)NCCO`, the max response, negative = inhibition was -6.07% (inactive) and 11.4% (inactive) and 0.788% (inactive).
As for `COc1ccc(CN2C(=O)NC(=O)/C(=C\c3ccc(OC)c(OC)c3OC)C2=O)cc1`, the Potency is 70.8 µM (active).
For `CCCCC/C=C\C/C=C\C/C=C\C=C\[C@H](CCCC(=O)O)OO`, the max response, negative = inhibition is 7.28% (inactive) and 4.32% (inactive).
`C[C@@H]1C[C@H]2CC[C@H](O2)[C@H](C)C(=O)O[C@@H](C)C[C@@H]2CC[C@@H](O2)[C@@H](C)C(=O)O[C@H](C)C[C@H]2CC[C@H](O2)[C@H](C)C(=O)O[C@@H](C)C[C@@H]2CC[C@@H](O2)[C@@H](C)C(=O)O1`: the max response, negative = inhibition was 8% (inactive).
For `CC(C)(c1ccc(OC[C@@H]2CO2)cc1)c1ccc(OC[C@H]2CO2)cc1`, the max response, negative = inhibition was 4.79% (inactive).
With `CCCCCCCCCCCCCC(=O)O[C@@H]1[C@@H](C)[C@@]2(O)[C@@H](C=C(CO)C[C@]3(O)C(=O)C(C)=C[C@@H]23)[C@@H]2C(C)(C)[C@]12OC(C)=O`, the max response, negative = inhibition is 3.48% (inactive).
`CCOC(=O)C(O)(c1ccc(NC(=O)c2ccco2)c(OC)c1)C(F)(F)F` (stereo not given): the max response, negative = inhibition was 9.73% (inactive).
Turning to `c1csc(CN2CC3(CCNCC3)C2)n1`, the max response, negative = inhibition is 2.29% (inactive).
Regarding `CN1C2CC3CC1C(O3)C2O` (stereo not given), the max response, negative = inhibition is -5.48% (inactive).
With `CC(=O)[O][Sn]([c]1ccccc1)([c]1ccccc1)[c]1ccccc1`, the Potency is 2.24 µM (active).
On the same count and under the same terms, under `N#Cc1c(Cl)c(Cl)c(Cl)c(C#N)c1Cl` stands 0.794 µM (active).
With `N#CC(C#N)=Cc1cc(O)c(O)c([N+](=O)[O-])c1`, the Potency is 44.7 µM (active).
As to `O=c1[nH]c(O)c(C=Nc2cc(F)cc(F)c2)c(=O)[nH]1`, the max response, negative = inhibition is -6.29% (inactive).
`COc1cc2c(cc1OC)[C@@H]1C(=O)c3ccc(O)c(CC=C(C)C)c3OC1CO2` (stereo not given in full): the max response, negative = inhibition is 10.7% (inactive).
As for `C[C@H]1CC[C@@]2(NC1)O[C@@H]1C[C@H]3[C@@H]4CC=C5C[C@@H](O)CC[C@]5(C)[C@@H]4CC[C@]3(C)[C@@H]1[C@@H]2C`, the max response, negative = inhibition was -0.658% (inactive).
Consider `CC(=O)c1c(O)c(C)c(O)c(Cc2c(O)c3c(c(C(=O)/C=C/c4ccccc4)c2O)OC(C)(C)C=C3)c1O`, for which the Potency is 14.1 µM (active) and 8.91 µM (active) and 39.8 µM (active).
Still for that read-out and setting: under `Cc1ccc2c(c1)=C/C(=C\c1c(O)[nH]c(=O)[nH]c1=O)C(=O)N=2` stands 89.1 µM (active).
For the compound `CC[N+]1(CCOC(=O)C(O)(c2ccccc2)c2ccccc2)CCCCC1`, the max response, negative = inhibition is 4.12% (inactive).
For the compound `COC(=O)C1=C(c2ccccc2)C[C@@H]2CC[C@H]1N2C(=O)NCc1ccco1`, the max response, negative = inhibition was -7.95% (inactive).
Consider `CN1CCCC(=C(c2cccs2)c2cccs2)C1`, for which the max response, negative = inhibition is 3.88% (inactive).
As for `Cc1cccc2c3c(ccc12)C1=C(C(=O)C3=O)C(C)CO1` (stereo not given), the Potency is 5.62 µM (active).
For `CCCCC/C=C\C/C=C\C/C=C\C/C=C\CCCCCC(=O)NCCO`, the Potency is 35.5 µM (active); the max response, negative = inhibition was 17.7% (inactive) and -2.94% (inactive) and 0.308% (inactive).
On to `COC(=O)N1C(c2ccccc2)C1c1ccccc1` (stereo not given), for which the max response, negative = inhibition was 8.84% (inactive).
Same read-out and setting: next, `COc1ccc2[nH]cc(CCNCc3ccc(Br)cc3)c2c1`: 5.83% (inactive); `CO[C@H]1[C@@H](O)[C@@H](C)O[C@H](O[C@H]2[C@H](Oc3cccc4c(O)c5c(=O)oc6ccc(C)c7c(=O)oc(c34)c5c67)O[C@H](C)[C@H](O)[C@@H]2O)[C@@H]1O`: 14.9% (inactive).
For `CC(=O)OC1C2(CC3N4C(=O)C5(CO)SSC4(CC31O)C(=O)N5C)OC(C)C(C)(C)C2=O` (stereo not given), the Potency was 39.8 µM (active).
